The whole screen tested about 5,500 compounds, of which about 2,000 (36%) were called active. Another 18% or so got no clear call; they are omitted. No stated cut-off is given here; in the data, active means normalized growth mostly below about 0.91 (no sharp cut-off); inconclusive means no clear call, values can overlap the other calls; inactive means mostly above about 0.92. The list shows a part of the results.
Experiment: chemical genetic growth profiling, strain panel (AID 1159580);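 further: tested at 20 µM; growth read once vehicle control cultures reached saturation at 30 °C; 1 = growth at the plate median or of vehicle wells; lower values mean less growth of the strain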
Conditions: S. cerevisiae deletion strains, growth OD

Measured: normalized growth

CCn1cnc2c(Nc3cccc(Cl)c3)nc(N[C@@H]3CCCC[C@@H]3N)nc21
inactive: locus YAL013W, strain DEP1, active compounds read low 0.985 | locus YAL040C, strain CLN3, active compounds read low 1.02 | locus YCL061C, strain MRC1 (second series), active compounds read low 0.998 | locus YDR363W, strain ESC2, active compounds read low 0.993 | locus YER002W, strain NOP16, active compounds read low 1.03 | locus YGR078C, strain PAC10, active compounds read low 1.01 | locus YGR229C, strain SMI1, active compounds read low 0.993 | locus YMR263W, strain SAP30, active compounds read low 1 | locus YNL175C, strain NOP13, active compounds read low 1.08 | locus YNL224C, strain SQS1, active compounds read low 1.04 | locus YOR083W, strain WHI5 (second series), active compounds read low 0.991 | locus YPL241C, strain CIN2, active compounds read low 1.01

Reference: PubChem BioAssay AID1159580 (chemical genetic matrix, 2015)
